Assay outcomes (PubChem BioAssay)
TbREL1 inh – TbREL1 inhibition, primary screen. P86926. TbREL1 RNA ligation, FRET fluorescence. inhibition, % at 9.66 µM. hit rate 0.49% among 89,000. AID 1117264;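 active means inhibition above the mean inhibition across all screened compounds plus 3 SD, cut at about 11% in these data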
Target sequence (P86926 whole entry, looked up): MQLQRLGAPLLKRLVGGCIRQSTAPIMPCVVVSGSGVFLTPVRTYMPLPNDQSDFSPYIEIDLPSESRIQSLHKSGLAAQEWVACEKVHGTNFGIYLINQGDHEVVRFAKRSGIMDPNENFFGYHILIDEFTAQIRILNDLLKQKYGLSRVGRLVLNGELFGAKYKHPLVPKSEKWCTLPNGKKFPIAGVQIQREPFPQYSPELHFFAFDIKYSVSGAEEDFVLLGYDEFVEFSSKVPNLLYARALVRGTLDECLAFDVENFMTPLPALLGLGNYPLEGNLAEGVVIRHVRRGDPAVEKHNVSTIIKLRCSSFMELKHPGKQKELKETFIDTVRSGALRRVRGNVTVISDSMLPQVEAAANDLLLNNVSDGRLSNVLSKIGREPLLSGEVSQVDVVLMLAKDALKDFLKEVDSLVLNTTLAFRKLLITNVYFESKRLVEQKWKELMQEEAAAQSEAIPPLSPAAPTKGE
TbREL1 confirm – TbREL1 inhibition, confirmation | shares compounds with TbREL1 inh | TbREL1 RNA ligation, FRET fluorescence | inhibition, % at 9.66 µM | hit rate 37% among 390 | AID 1117282;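 active means mean inhibition across replicates above a set limit taken from the earlier primary screen, cut at about 11% in these data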
Each line names hits and unclear results; the compound was inactive in the other large screens (follow-up assays come after a bar, where shown). The sample as a whole holds a higher share of hits than the screen did.

CC1CCC(NC(=O)Cn2c(=O)oc3cc(S(=O)(=O)N4CCCC4)ccc32)CC1 (stereo not drawn)	none
Cc1ccc(C(=O)C[n+]2cc(-c3ccc(C)cc3)n3c2CCCCC3)cc1	none
CC(=O)c1ccc(NS(=O)(=O)c2ccccc2)cc1	none
COC(=O)[C@]12CCCCC=C1N(Cc1ccc(Cl)cc1Cl)C(=O)[C@H](CC(=O)NCCC(C)C)C2	none
CC1CC(C)CN(S(=O)(=O)c2ccc(NC(=O)[C@@H]3CCCN3C(=O)c3cccs3)cc2)C1 (stereo partly drawn)	none
O=C(c1sc2ccccc2c1Cl)N(Cc1cccs1)C1CCS(=O)(=O)C1 (stereo not drawn)	none
CCOC(=O)c1nn(-c2ccc(C)cc2)c(=O)c2c(N)scc12	none
CO/N=C/NC(=O)c1c(OC)ccnc1Oc1ccc(Cl)cc1	none
Cc1ccc(C)c(S(=O)(=O)N2CCN(C(=O)c3cccnc3)CC2)c1	none
O=S1(=O)c2ccc(N3CC[C@H](O)C3)cc2O[C@H]2CCN1C2	none
O=C(Nc1ccccc1N1CCOCC1)c1ccccc1NS(=O)(=O)c1ccc(F)c(F)c1	none
O=C(NCc1ccc(Cl)c(Cl)c1)O[C@H]1CC[C@@]23CCCN2C(=O)CCC[C@H]3C1	none
Cc1ccnn1CC(=O)N/N=C/c1ccc2c(c1)OCO2	none
O=C(Nc1ccc(F)cc1)N1CCCN(c2ccc(C(F)(F)F)cn2)CC1	TbREL1 inh 25 | TbREL1 confirm inactive
O=C(c1cc2ccccc2o1)N1CCN=C1SCc1cccc(F)c1	none
O=C(O)C1CC=CCC1C(=O)Nc1cc(Cl)ccc1Cl (stereo not drawn)	none
O=C(O)COCc1nc2ccccc2s1	TbREL1 inh 12 | TbREL1 confirm inactive
O=C(CCSc1nnc(-c2ccc(O)cc2)o1)N1CCOCC1	none
COc1cccc2sc(N(CCCN(C)C)C(=O)c3ccc(S(=O)(=O)N4CCc5ccccc5C4)cc3)nc12	none
Cc1ccc(Nc2nc(COC(=O)COc3ccc(C=O)cc3)cs2)cc1	none
Cn1c(C=O)c(-c2ccc3cc[nH]c3c2)c2ccccc21	none
O=C(O)c1ccc(S(=O)(=O)c2ccc3c(c2)C(=O)N(NC(=O)c2ccc(O)cc2)C3=O)cc1	TbREL1 inh 12 | TbREL1 confirm inactive
COc1ccc(S(=O)(=O)Nc2cc3c4c(c2)CC(=O)N4CCC3)cc1	none
CCCCNC(=O)C(c1ccc(OCC(=O)OC)c(C(=O)OC)c1)N(CCOC)C(=O)CCCCCN1C(=O)NC(c2ccc(-c3ccccc3)cc2)C(C(=O)OCc2ccccc2)=C1C (stereo not drawn)	none
CS(=O)(=O)c1ccc(Cl)c(C(=O)NC2CCSc3ccccc32)c1 (stereo not drawn)	none
O=C(c1cccnc1)N1CCN(C(=O)c2ccco2)CC1	none
CCO[C@H]1OC(C(=O)N2CCN(C)CC2)=C[C@@H](C2CC2)[C@@H]1CCCO	none
COc1ccc(OC)c(-c2cc(C(=O)N3CCOCC3)no2)c1	TbREL1 inh 100 | TbREL1 confirm inactive
Cc1cn(CC(=O)N[C@H](C)c2cccc3ccccc23)c(=O)[nH]c1=O	none
Cc1sc(NC(=O)CSc2nnnn2C(C)C)c(C#N)c1C	none
O=S1(=O)CCOC[C@H](CC2CCCCC2)N1Cc1ccc(Cl)cc1	none
C[C@@H]1CN=C2N(CCNC(=O)CCC3CCCCC3)[C@H](Cc3ccc(O)cc3)CN21	none
Cc1nc(NC(=O)CCCC(=O)Nc2nc(C)c(C)s2)sc1C	none
CC(C)C[C@H](NC1(C(=O)NC2CCCCC2)CCN(C)CC1)C(=O)NCC(c1ccccc1)c1ccccc1	TbREL1 inh 17 | TbREL1 confirm 18
O=S(=O)(Nc1ccc(-c2ccc3nncn3n2)cc1)c1ccc(Cl)s1	none
Cc1onc(-c2ccccc2)c1C(=O)N(Cc1ccccn1)Cc1ccccn1	TbREL1 inh 11 | TbREL1 confirm inactive
CCOC(=O)C1CCCN(C(=O)c2cc3ccccc3cc2OC)C1 (stereo not drawn)	none
CCN(CC)CCn1c(=N)n(CC(O)COc2ccccc2)c2ccccc21 (stereo not drawn)	none
CC1CCN(c2c3c(nc4ncnn24)CCCC3)CC1	none
COc1ccc(C)cc1NC(=O)C1CCCN(S(=O)(=O)c2ccc(-n3cnnn3)cc2)C1 (stereo not drawn)	none
Cc1ccc(-n2c3c(c(O)c(-c4ccccc4)c2=O)C(=O)CC(C)(C)C3)cc1	none
COc1cccc(/C=C/C(=O)OCC(=O)c2ccc3c(c2)NC(=O)CO3)c1OC	none
CC1=NN(c2ccccc2)C(=O)/C1=C\c1cc(C)n(C)c1C	none
COc1cc2nc(N(CCCN(C)C)C(=O)c3ccc(S(=O)(=O)N4CCc5ccccc5C4)cc3)sc2cc1OC	none
Cc1ccc(OCCN2CCN(C)CC2)c([N+](=O)[O-])c1	TbREL1 inh 12 | TbREL1 confirm inactive
C/C=C1\COC(C(=O)NCCN2CCCC2)(C(F)(F)F)C=C1C=C1CCCCC1 (stereo not drawn)	none
CCOC(=O)[C@]12CCC=C1N(Cc1ccco1)C(=O)[C@H](CC(=O)N1CCC(c3ccccc3)CC1)C2	none
O=C(O)COCC(=O)Nc1ccc(-n2cnnn2)cc1	TbREL1 inh 12 | TbREL1 confirm inactive
COCCN(C(=O)COC(=O)c1cnc(C)cn1)c1c(N)n(Cc2ccccc2)c(=O)[nH]c1=O	none
O=C(O)C1Cc2ccccc2CN1S(=O)(=O)c1ccc2ccccc2c1 (stereo not drawn)	none
COc1ccccc1Cn1c(=O)[nH]c2cccnc21	none
N=c1c2c(-c3ccccc3)c(-c3ccccc3)n(Cc3ccco3)c2ncn1Cc1ccco1	none
CCOCc1nnc(NC(=O)CS(=O)(=O)c2ccc(C)cc2)s1	none
CCN1CCN(C(=S)NC(=O)c2cccc(Br)c2)CC1	none
CC(C)(C)Cc1c(C2CCCCC2)nc2ccc(Cl)cn12	none
CCN1CCN(CC(=O)Nc2cc(C(F)(F)F)ccc2OCCOC)CC1	TbREL1 inh 15 | TbREL1 confirm inactive
Fc1ccc(-c2cnc(-c3cccs3)o2)cc1	none
Nc1nc(-c2ccccc2)c(CCCOc2ccc([N+](=O)[O-])cc2)c(=O)[nH]1	none
O=C1NC(=S)S/C1=C\c1ccc(SCc2ccccc2)o1	TbREL1 inh 43 | TbREL1 confirm inactive
O=S(=O)(c1ccc(Br)cc1)N1CCN=C1SCc1cccc(F)c1	TbREL1 inh 11 | TbREL1 confirm inactive
Cc1cccc(CCNc2nc3ccc(C)cc3n3cnnc23)c1	none
CSCCC(NC(=O)COc1ccccc1)C(=O)OCC(=O)c1ccccc1 (stereo not drawn)	none
O=C(CNC(=S)N(Cc1ccccc1F)C1CCCCC1)NCC1CCCO1 (stereo not drawn)	none
CCN(Cc1ccccc1)S(=O)(=O)c1ccc(C(=O)N(CCCN(C)C)c2nc3ccc(F)cc3s2)cc1	none
O=C(Nc1ccccc1)N1CCN(c2ccc(F)cc2)CC1	none
CCOC(=O)Cc1csc(NC(=O)CCNS(=O)(=O)c2ccc3c(c2)CCC(=O)N3)n1	none
C#CCOCCOCCOCCNc1nc(N2CCN(C(=O)[C@H]([C@@H](C)CC)n3cc([C@@H](N)CC(C)C)nn3)CC2)nc(N2CCN(C(=O)[C@H]([C@@H](C)CC)n3cc([C@@H](N)CC(C)C)nn3)CC2)n1	TbREL1 inh 11 | TbREL1 confirm inactive
CCCOc1ccc(C(F)(F)F)cc1NC(=O)CN1C(=O)C(=O)N(CC)C1=O	none
CCc1ccc(OCCOCCN2CCN(C)CC2)cc1	TbREL1 inh 16 | TbREL1 confirm inactive
CC(=O)N1CCc2cc(S(=O)(=O)NCCC(=O)NCc3ccccc3)ccc21	none
COc1cc(C(=O)O)ccc1OCc1ccccc1	none
CCCC(C)C(=O)Nc1cccc(NC(C)=O)c1 (stereo not drawn)	none
CCOc1ccc(C(=O)c2cnc3ccccc3c2N2CCN(CC)CC2)cc1	none
COC(=O)C(Cc1ccc(O)cc1)NC(=O)Cn1cc(C)c(=O)[nH]c1=O (stereo not drawn)	TbREL1 inh 11 | TbREL1 confirm inactive
Cc1ccc(Cn2cc(/C=C/C(=O)O)c(-c3ccccc3)n2)cc1	none
COc1cc(OC)cc(-c2c(-c3ccc(F)cc3)c3cc(-c4cccc5[nH]ccc45)ccc3n2C)c1	none
